# In PubChem BioAssay:
# A number with no mark means an inactive call. Calls of active or inactive are those of the source.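 Rule for the calls: active = inhibition above the hit cutoff set in the earlier primary screen (cut at about 27% in these data); inactive = the rest.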
# Molecular target: Protein phosphatase methylesterase 1 (Homo sapiens) (UniProt Q9Y570)
# Assay: PME-1 inhibitor activity retest, confirmation, biochemical, fluorescence polarization, FP-Rh probe, triplicate (AID 2171);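 note: 0% = enzyme with DMSO and 100% = wells lacking PME-1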
# Conditions: recombinant PME-1, FP-Rh probe fluorescence polarization; at 5.9 µM; active compounds read high
# Sequence of Protein phosphatase methylesterase 1 (Homo sapiens) (Q9Y570 whole entry, looked up): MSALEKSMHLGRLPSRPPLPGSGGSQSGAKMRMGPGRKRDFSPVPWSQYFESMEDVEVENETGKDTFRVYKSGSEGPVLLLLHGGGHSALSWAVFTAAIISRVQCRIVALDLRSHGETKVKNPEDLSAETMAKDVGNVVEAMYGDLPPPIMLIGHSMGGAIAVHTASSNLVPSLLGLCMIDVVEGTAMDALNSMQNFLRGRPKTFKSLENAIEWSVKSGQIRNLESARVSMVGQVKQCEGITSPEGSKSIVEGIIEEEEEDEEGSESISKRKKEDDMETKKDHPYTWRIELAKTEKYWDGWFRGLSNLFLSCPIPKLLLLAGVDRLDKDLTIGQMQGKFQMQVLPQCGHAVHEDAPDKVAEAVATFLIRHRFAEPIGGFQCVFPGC
row,SMILES,inhibition
1,COc1cccc(C(=O)Oc2ccc(/C=N/Nc3ccc(C(=O)O)cc3)cc2OC)c1,36.3% (active)
2,CCC(C)Nc1nc(N)c([N+](=O)[O-])c(Nc2cc(OC)ccc2OC)n1 (stereo not given),34.5% (active)
3,Brc1csc(/C=N/Nc2nc3ccccc3s2)c1,45.3% (active)
4,Nc1cc(C(=O)O)c(N)c2c1C(=O)c1ccccc1C2=O,96.8% (active)
5,CC1=NN(c2ccccc2)C(=O)/C1=C/c1c(O)n(-c2ccc(F)c(Cl)c2)[nH]c1=O,49% (active)
6,O=C(N/N=C/c1cc(Cl)c(O)c(Cl)c1)c1cc2c(ccc3ccccc32)o1,38.5% (active)
7,Oc1c(Br)cc(Br)c(/C=N/n2c(-c3ccccc3)n[nH]c2=S)c1Br,45.5% (active)
8,Cc1cc(-c2nnc(SCC(=O)Nc3nc(-c4ccc(Cl)cc4)cs3)o2)no1,-22.5%
9,C=CCOc1c(OC)cc(/C=N/Nc2cccc(C(=O)O)c2)c(Br)c1Br,44.5% (active)
10,Cc1ccc(-c2nc(Nc3ccccc3)n[nH]2)cc1,48.5% (active)
11,Cc1cc(Nc2ccc(O)cc2)ccc1N,17.6%
12,O=C(NCCc1ccccc1)c1ccc2nc(-c3ccco3)c(-c3ccco3)nc2c1,15.6%
13,Cc1cc(N)ccc1-n1c(C)ccc1C,6.22%
14,O=C(COC(=O)c1cccc2c1C(=O)c1ccccc1C2=O)NC1CCCCC1,56.5% (active)
15,Brc1ccc(-c2ccc(C3Nc4cccc5cccc(c45)N3)o2)cc1,24.1%
16,Cc1ccc(-c2csc(-c3c[nH]c4ccccc34)n2)cc1,11.1%
17,COc1ccc(Nc2ncnc3sc(-c4ccccc4)cc23)cc1,10.1%
18,CCc1ccc2nc3sc(C(=O)Nc4nnc(CC)s4)c(N)c3cc2c1,57.6% (active)
19,Cc1ccccc1NC1=C/C(=N\S(=O)(=O)c2ccc(C(=O)O)cc2)c2ccccc2C1=O,40% (active)
20,COc1ccc(Nc2nc(NN)nc(C)c2[N+](=O)[O-])cc1,17.7%
21,Oc1ccc(N=Cc2ccc(-c3cccs3)s2)cc1,23.3%
22,N#CCCN(CCC#N)C(=O)C1c2ccccc2Oc2ccccc21,-4.23%
23,Brc1ccc(C2Nc3cccc4cccc(c34)N2)s1,20.5%
24,On1onc2c3cc(-c4ccccc4)nc3ccc21,49.3% (active)
25,Nc1cc(N)cc(-c2nc3ccccc3[nH]2)c1,3.51%
